Here are results for 14 molecules from PubChem BioAssay (NCI).

About 83,000 compounds went through this panel and 20% of them were active in at least one assay; those are over-represented in the sample as a whole.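 In brief: 96-well plates, 48 h treatment, single concentration, percent growth endpoint.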 Unmarked numbers belong to inactive results. Activity calls are given as the source filed them. Rule for the calls: active = growth percent below 10; inactive = the rest.

The test system of this experiment is HT29 colon. Briefly: NCI-60 one-dose screen, 48 h (100 = growth as untreated, 0 = no growth, -100 = all killed). Conditions: 10 µM unless noted.
In the case of `NC(=O)c1c(NC(=O)c2ccc(Cl)cc2)sc2c1CCC(=O)C2`, the growth was 62.5%.

As to `COc1ccc(/C(C)=C(\c2ccc(OCCN3CCCCCC3)cc2)c2ccc(OC(=O)c3ccccc3)cc2)cc1`, the growth is -3.62% (active).

With `Clc1ccc(-c2cn3ccsc3n2)c(Cl)c1Cl`, the growth is 105%.

As to `COc1ccc(Cl)cc1Nc1nc(C(F)(F)F)ccc1C(=O)N/N=C/c1ccccc1Cl`, the growth is 9.32% (active).

On to `Cc1cc(C)cc(Nc2ccc([N+](=O)[O-])c(NCCN3CCOCC3)n2)c1`, for which the growth is 13.4%.

As for `C=CCn1c(SCC(=O)Nc2ccc(C(=O)/C=C/c3cc(OC)c(OC)c(OC)c3)cc2)nnc1-c1cc(-c2ccc(OC)cc2)nc2ccccc12`, the growth was 101%.

For the molecule `C#CCOc1cccc(-c2ncc3cc(NC(=O)CCl)ccc3n2)c1`, the growth is -67.6% (active).

As for `Cn1cc(-c2nn3cc(-c4ccccc4)nc3s2)c2ccccc21`, the growth is 44.5%.

As to `Cc1cc2nc3c4ccccc4n(CCN(C)C)c3nc2cc1C`, the growth was 8.23% (active).

Regarding `CCC(C)Nc1ccc(NC(C)CC)cc1` (centres undefined), the growth is 71.5%.

Take `O=C(CCCCCCN1CC(=O)N2[C@@H](C3CCCCC3)c3[nH]c4ccccc4c3C[C@H]2C1=O)NO`: the growth was 58.9%.

With `C(/C=C/c1ccccc1)=Nc1ccc(CCc2ccc(N=C/C=C/c3ccccc3)cc2)cc1`, the growth is 36.4%.

Consider `Cc1c2ccccc2nc2c1ccc1cccnc12`, for which the growth was 70.9%.

Regarding `Cc1ncc(C(=O)Nc2ccc(CN3CCN(C)CC3)c(C(F)(F)F)c2)cc1C#Cc1cnc(N)c2cnccc12`, the growth was -43.1% (active).
